Source: PubChem BioAssay (Tox21)
Inconclusive results are not listed. Active and inactive are the calls of the source. Unless noted, calls come from the whole dose curve; as a rule, active = well fitted curve in the direction sought with a large enough effect in the repeat runs; inconclusive = weak or mixed curves; inactive = no such curve, though single readings can be large; an effect the other way counts as inactive or inconclusive.

Tests used:
[1] = qHTS assay to identify small molecule agonists of the peroxisome proliferator-activated receptor delta (PPARd) signaling pathway - cell viability counter screen (AID 743211); note: % is set by controls: 0 for no effect and ±100 for the full control effect; nearly all actives have a fitted effect of over 55% in size
Summary of the method: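 Viability of GeneBLAzer PPARd UAS-bla HEK293H cells was assessed after 17 h compound incubation at 37C, using CellTiter-Glo reagent added after the reporter read and luminescence recorded 30 min later.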

[2] = molecular target: Peroxisome proliferator-activated receptor delta (Homo sapiens) (UniProt Q03181); assay: qHTS assay to identify small molecule agonists of the peroxisome proliferator-activated receptor delta (PPARd) signaling pathway (AID 743212; calls by dose curve; note: % is set by controls: 0 for no effect and ±100 for the full control effect)
Peroxisome proliferator-activated receptor delta (Homo sapiens), sequence (Q03181 whole entry, looked up): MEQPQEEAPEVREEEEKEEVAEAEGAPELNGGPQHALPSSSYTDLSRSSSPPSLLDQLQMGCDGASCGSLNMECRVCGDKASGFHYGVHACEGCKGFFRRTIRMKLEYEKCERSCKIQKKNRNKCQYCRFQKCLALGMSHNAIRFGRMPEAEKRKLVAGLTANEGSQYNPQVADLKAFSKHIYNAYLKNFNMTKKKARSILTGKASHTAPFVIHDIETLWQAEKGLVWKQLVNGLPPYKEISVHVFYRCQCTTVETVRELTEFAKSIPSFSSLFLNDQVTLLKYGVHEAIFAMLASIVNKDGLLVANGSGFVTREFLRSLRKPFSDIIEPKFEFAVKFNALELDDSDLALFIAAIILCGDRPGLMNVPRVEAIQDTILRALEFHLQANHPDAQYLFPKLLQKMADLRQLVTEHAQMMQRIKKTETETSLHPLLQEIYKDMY
Summary of the method: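 Quantitative high-throughput agonist screen in a HEK293H beta-lactamase reporter line under UAS control. Compounds in DMSO, at 37 C. Fluorescence read after 2 h with FRET substrate at room temperature.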

[3] = qHTS assay to identify small molecule antagonists of the peroxisome proliferator-activated receptor delta (PPARd) signaling pathway - cell viability counter screen (AID 743213); note: % is set by controls: 0 for no effect and ±100 for the full control effect; nearly all actives have a fitted effect of over 50% in size
Summary of the method: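 Cytotoxicity counter screen: CellTiter-Glo luminescence read 30 min after addition, in the same wells as the reporter assay. There, PPARd UAS-bla HEK293H cells (3000/well) were treated 17 h at 37 C with compound and 300 nM L165041.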

[4] = qHTS assay to identify small molecule agonists of the farnesoid-X-receptor (FXR) signaling pathway - cell viability counter screen (AID 743218); note: % is set by controls: 0 for no effect and ±100 for the full control effect; nearly all actives have a fitted effect of over 45% in size
Summary of the method: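 Parallel cytotoxicity test: compound-treated (16 h, 37 C) HEK 293T FXR-bla reporter cells were lysed with CellTiter-Glo and luminescence recorded.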

[5] = molecular target: Bile acid receptor (Homo sapiens) (UniProt Q96RI1); assay: qHTS assay to identify small molecule agonists of the farnesoid-X-receptor (FXR) signaling pathway (AID 743220; active = well fitted activation curve with a large enough effect in the signal ratio in the repeat runs, not every such curve was filed as active; the % refers to the signal ratio; note: % is set by controls: 0 for no effect and ±100 for the full control effect)
Bile acid receptor (Homo sapiens), sequence (Q96RI1 whole entry, looked up): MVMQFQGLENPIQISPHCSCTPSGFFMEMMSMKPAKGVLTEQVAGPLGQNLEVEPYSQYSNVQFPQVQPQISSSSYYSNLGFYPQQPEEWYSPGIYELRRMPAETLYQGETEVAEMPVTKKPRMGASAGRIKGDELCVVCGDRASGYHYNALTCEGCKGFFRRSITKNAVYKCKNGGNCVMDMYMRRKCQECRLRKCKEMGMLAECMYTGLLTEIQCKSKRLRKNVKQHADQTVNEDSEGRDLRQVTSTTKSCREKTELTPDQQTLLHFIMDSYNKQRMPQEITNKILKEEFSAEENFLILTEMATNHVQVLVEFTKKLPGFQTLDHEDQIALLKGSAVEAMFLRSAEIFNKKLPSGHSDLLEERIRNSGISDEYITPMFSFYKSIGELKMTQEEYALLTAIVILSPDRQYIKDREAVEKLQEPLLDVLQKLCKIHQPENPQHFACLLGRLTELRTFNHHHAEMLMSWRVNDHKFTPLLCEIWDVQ
Summary of the method: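 Beta-lactamase reporter under UAS control in GeneBLAzer FXR HEK 293T cells (5000/well) measured with LiveBLAzer FRET substrate after 2 h at room temperature. Compound exposure lasted 16 h at 37C.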

[6] = qHTS assay to identify small molecule antagonists of the farnesoid-X-receptor (FXR) signaling pathway - cell viability counter screen (AID 743221; active = well fitted cell-killing curve with a large enough effect in the repeat runs, not every such curve was filed as active; note: % is set by controls: 0 for no effect and ±100 for the full control effect; nearly all actives have a fitted effect of over 50% in size)
Summary of the method: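 Quantitative HTS of the Tox21 10K library run in parallel with the beta-lactamase reporter read. HEK 293T cells carrying a UAS-driven bla reporter got compound and 50 uM CDCA (final) for 16 h; ATP-based luminescence followed.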

[7] = molecular target: Vitamin D3 receptor (Homo sapiens) (UniProt P11473); assay: qHTS assay to identify small molecule agonists of the vitamin D receptor (VDR) signaling pathway (AID 743222; calls by dose curve; note: % is set by controls: 0 for no effect and ±100 for the full control effect)
Vitamin D3 receptor (Homo sapiens), sequence (P11473 whole entry, looked up): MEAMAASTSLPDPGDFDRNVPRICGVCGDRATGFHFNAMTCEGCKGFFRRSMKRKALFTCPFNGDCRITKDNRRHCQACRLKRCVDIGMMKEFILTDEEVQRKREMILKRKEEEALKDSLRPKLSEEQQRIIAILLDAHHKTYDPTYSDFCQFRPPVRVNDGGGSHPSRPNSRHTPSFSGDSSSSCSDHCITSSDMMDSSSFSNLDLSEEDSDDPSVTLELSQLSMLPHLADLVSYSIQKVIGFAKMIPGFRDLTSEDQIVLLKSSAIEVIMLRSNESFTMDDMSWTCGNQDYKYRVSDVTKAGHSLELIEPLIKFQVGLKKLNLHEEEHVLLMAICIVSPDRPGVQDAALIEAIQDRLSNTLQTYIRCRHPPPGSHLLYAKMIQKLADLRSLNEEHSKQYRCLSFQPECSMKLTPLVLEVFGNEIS
Summary of the method: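 In VDR-bla cells, compound-induced beta-lactamase expression is quantified by FRET substrate fluorescence. Treatment lasts 16 h at 37C; substrate develops 2 h at room temperature.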

[8] = molecular target: Vitamin D3 receptor (Homo sapiens) (UniProt P11473); assay: qHTS assay to identify small molecule antagonists of the vitamin D receptor (VDR) signaling pathway (AID 743223; active = well fitted inhibition curve with a large enough effect in the signal ratio in the repeat runs, not every such curve was filed as active; the % refers to the signal ratio; note: % is set by controls: 0 for no effect and ±100 for the full control effect)
Summary of the method: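 Fluorescence from LiveBLAzer B/G FRET substrate, read after 2 h at room temperature, reflects beta-lactamase reporter activity in VDR-bla cells treated 16 h at 37C with compounds and agonist 1alpha,25-dihydroxyvitamin D3 (3 nM final).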

[9] = qHTS assay to identify small molecule agonists of the vitamin D receptor (VDR) signaling pathway - cell viability counter screen (AID 743224); note: series mostly up to about 63 µM; % is set by controls: 0 for no effect and ±100 for the full control effect; nearly all actives have a fitted effect of over 50% in size
Summary of the method: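 Plated VDR-bla cells (4 h, 37C) received compound, incubated 16 h, then LiveBLAzer substrate 2 h RT; CellTiter-Glo added afterwards, luminescence read at 30 min.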

[10] = qHTS assay to identify small molecule antagonists of the vitamin D receptor (VDR) signaling pathway - cell viability counter screen (AID 743225); note: % is set by controls: 0 for no effect and ±100 for the full control effect; nearly all actives have a fitted effect of over 50% in size
Summary of the method: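 Cells (VDR-UAS-bla HEK 293T) are plated, rested 4 h at 37C, dosed with compound and 3 nM final 1-alpha,25-dihydroxy vitamin D3, and incubated 16 h. Viability is taken from CellTiter-Glo luminescence in the reporter wells.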

[11] = qHTS assay to identify small molecule agonists of the NFkB signaling pathway (AID 1159509; active = well fitted curve in the direction sought with a large enough effect in the signal ratio in the repeat runs, not every such curve was filed as active; the % refers to the signal ratio)
Summary of the method: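 After overnight attachment, reporter cells received test compounds, DMSO or positive controls and were incubated 5 hr at 37 C. FRET substrate was then added for 1.5 hr at room temperature before dual-emission fluorescence reading.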

[12] = qHTS assay to identify small molecule agonists of the NFkB signaling pathway - cell viability counter screen (AID 1159515; calls by dose curve; note: series mostly up to about 61 µM; % is set by controls: 0 for no effect and ±100 for the full control effect; nearly all actives have a fitted effect of over 55% in size)
Summary of the method: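 Using the same wells as the NFkB reporter read, ME-180 NFkB-bla cells given compounds for 5 hr were assessed for viability via CellTiter-Glo, with luminescence taken after a 30 min room-temperature incubation.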

[13] = qHTS assay to identify small molecule agonists of the endoplasmic reticulum stress response signaling pathway (AID 1159516; active = well fitted activation curve with a large enough effect in the signal ratio in the repeat runs, not every such curve was filed as active; the % refers to the signal ratio; note: % is set by controls: 0 for no effect and ±100 for the full control effect)
Summary of the method: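 An ESRE-bla HeLa cell assay: compounds were pin-transferred from DMSO onto overnight-plated cells and left 5 hr at 37 C. Substrate was then loaded for 2 hr at room temperature before reading fluorescence at 460 nm and 530 nm.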

[14] = qHTS assay to identify small molecule agonists of the endoplasmic reticulum stress response signaling pathway - cell viability counter screen (AID 1159517; calls by dose curve)
Summary of the method: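 Counter-screen wells were identical to the reporter wells. Cells were plated at 1,500 per well and dosed for 5 hr, then read for luminescence 30 min after CellTiter-Glo addition.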

[15] = qHTS assay to identify small molecule antagonists of the retinoid-related orphan receptor gamma (ROR-gamma) signaling pathway - cell viability counter screen (AID 1159520)
Summary of the method: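 Tet-on ROR gamma CHO cells were given compounds for 2 hr, then doxycycline hyclate at 1 uM final, and incubated 16 hr at 37 C. Viability was measured as ATP content by CellTiter-Glo luminescence.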

[16] = molecular target: Nuclear receptor ROR-gamma (Homo sapiens) (UniProt P51449); assay: qHTS assay to identify small molecule antagonists of the retinoid-related orphan receptor gamma (ROR-gamma) signaling pathway (AID 1159521)
Summary of the method: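 RORγ antagonism is scored from reduced reporter luminescence in Tet-on CHO cells. Induction used 1 uM final doxycycline hyclate for 16 h at 37 C, following a 2 h compound exposure.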

[17] = qHTS assay to identify small molecule agonists of the AP-1 signaling pathway - cell viability counter screen (AID 1159525; calls by dose curve; note: nearly all actives have a fitted effect of over 55% in size)
Summary of the method: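 AP-1-bla ME-180 cells in Opti-MEM with 0.5% dialyzed FBS, compound exposure 5 h at 37 C in 15-point titration. Viability read in the same wells as ATP content by CellTiter-Glo luminescence, normalised to tetra-n-octylammonium bromide and DMSO controls.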

[18] = qHTS assay to identify small molecule agonists of the AP-1 signaling pathway (AID 1159526; calls by dose curve; note: % is set by controls: 0 for no effect and ±100 for the full control effect)
[19] = molecular target: Bile acid receptor (Homo sapiens) (UniProt Q96RI1); assay: qHTS assay to identify small molecule antagonists of the farnesoid-X-receptor (FXR) signaling pathway (AID 743217; active = well fitted inhibition curve with a large enough effect in the signal ratio in the repeat runs, not every such curve was filed as active; the % refers to the signal ratio; note: % is set by controls: 0 for no effect and ±100 for the full control effect)
Summary of the method: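 GeneBLAzer FXR-UAS-bla HEK 293T, CDCA-stimulated (50 uM final). Compound treatment 16 h, 37 °C. Detection: beta-lactamase cleavage of B/G FRET substrate, fluorescence.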

[20] = molecular target: Peroxisome proliferator-activated receptor delta (Homo sapiens) (UniProt Q03181); assay: qHTS assay to identify small molecule antagonists of the peroxisome proliferator-activated receptor delta (PPARd) signaling pathway (AID 743215; active = well fitted inhibition curve with a large enough effect in the signal ratio in the repeat runs, not every such curve was filed as active; the % refers to the signal ratio)
Summary of the method: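 HEK293H UAS-bla, PPARd; agonist L165041 300 nM final with cpd in DMSO; 37 C 17 h; FRET substrate, RT 2 h; fluorescence intensity.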

C[C@H](N)[C@H](O)c1cccc(O)c1
inactive: outcome [1] | outcome [2] | outcome [3] | Potency [4] | Potency [5] | outcome [6] | outcome [7] | outcome [8] | Potency [9] | outcome [10] | outcome [11] | outcome [12] | outcome [13] | Potency [14] | outcome [15] | outcome [16] | outcome [17] | outcome [18]

Cc1nc2n(c(=O)c1CCN1CCC(c3noc4cc(F)ccc34)CC1)CCC[C@H]2O
inactive: outcome [1] | outcome [2] | outcome [3] | Potency [19] | Potency [4] | Potency [5] | outcome [6] | outcome [7] | outcome [8] | Potency [9] | outcome [10] | outcome [11] | outcome [12] | outcome [13] | Potency [14] | activity, negative = cytotoxicity [15] 0.561% [at 19 µM] | activity change, negative = inhibition [16] 29.3% [at 19 µM] | viability change, negative = cytotoxic [17] 2.97% [at 15.8 µM] | activation [18] 6.23% [at 15.8 µM]

CCC(C=O)CC
inactive: outcome [1] | outcome [2] | outcome [3] | outcome [20] | Potency [19] | Potency [4] | Potency [5] | outcome [6] | outcome [7] | outcome [8] | Potency [9] | outcome [10] | outcome [11] | outcome [12] | outcome [13] | Potency [14] | outcome [15] | outcome [16] | outcome [17] | outcome [18]

Oc1cn2c(n1)Nc1ccc(Cl)c(Cl)c1C2
inactive: outcome [1] | outcome [2] | outcome [3] | outcome [20] | Potency [4] | outcome [6] | outcome [7] | outcome [8] | outcome [10] | outcome [11] | outcome [12] | outcome [13] | Potency [14] | activity, negative = cytotoxicity [15] -0.0979% [at 19 µM] | activity change, negative = inhibition [16] 0.185% [at 19 µM] | viability change, negative = cytotoxic [17] -0.119% [at 15.8 µM] | activation [18] 0.89% [at 15.8 µM]

CCCCNc1ccc(C(=O)OCCN(C)C)cc1
inactive: outcome [1] | outcome [2] | outcome [3] | outcome [20] | outcome [6] | outcome [7] | outcome [8] | Potency [9] | outcome [10] | outcome [11] | outcome [12] | outcome [13] | Potency [14] | outcome [15] | outcome [16] | outcome [17] | outcome [18]

Cc1ccc2c(c1)OCC(=O)CO2
inactive: outcome [1] | outcome [2] | outcome [3] | outcome [20] | Potency [19] | Potency [4] | Potency [5] | outcome [6] | outcome [7] | Potency [9] | outcome [11] | outcome [12] | outcome [13] | Potency [14] | outcome [15] | outcome [16] | outcome [17] | outcome [18]

COc1cc(C(=S)N2CCOCC2)cc(OC)c1OC
inactive: outcome [1] | outcome [2] | outcome [3] | outcome [20] | Potency [19] | Potency [4] | Potency [5] | outcome [6] | outcome [7] | outcome [8] | Potency [9] | outcome [10] | outcome [11] | outcome [12] | outcome [13] | Potency [14] | outcome [15] | outcome [16] | outcome [17] | outcome [18]

CCCCCCN
inactive: outcome [1] | outcome [2] | outcome [3] | outcome [20] | Potency [4] | outcome [6] | outcome [7] | outcome [8] | Potency [9] | outcome [10] | outcome [11] | outcome [12] | outcome [13] | Potency [14] | outcome [15] | outcome [16] | outcome [17] | outcome [18]

C=Cc1ccccn1
inactive: outcome [1] | outcome [2] | outcome [3] | outcome [20] | Potency [4] | outcome [6] | outcome [7] | outcome [8] | outcome [11] | outcome [12] | outcome [13] | Potency [14] | outcome [15] | outcome [16] | outcome [17] | outcome [18]

CC(=C(CCOC(=O)C(C)C)SSC(CCOC(=O)C(C)C)=C(C)N(C=O)Cc1cnc(C)nc1N)N(C=O)Cc1cnc(C)nc1N
inactive: outcome [1] | outcome [2] | outcome [3] | outcome [20] | Potency [4] | Potency [5] | outcome [6] | outcome [7] | outcome [8] | Potency [9] | outcome [10] | outcome [11] | outcome [12] | outcome [13] | Potency [14] | outcome [15] | outcome [16] | outcome [17] | outcome [18]

C=C(C)C(=O)OCc1ccccc1
inactive: outcome [1] | outcome [2] | outcome [3] | Potency [19] | Potency [4] | Potency [5] | outcome [6] | outcome [7] | outcome [8] | Potency [9] | outcome [11] | outcome [12] | outcome [13] | Potency [14] | outcome [15] | outcome [16] | outcome [17] | outcome [18]

CCOC(=O)/C=C/c1ccccc1
inactive: outcome [1] | outcome [2] | outcome [3] | outcome [20] | Potency [4] | outcome [6] | outcome [7] | outcome [8] | Potency [9] | outcome [11] | outcome [12] | outcome [13] | Potency [14] | outcome [15] | outcome [16] | outcome [17] | outcome [18]

O=C(O)Cc1ccc(Cl)cc1Cl
inactive: outcome [1] | outcome [2] | outcome [3] | outcome [20] | Potency [4] | outcome [6] | outcome [7] | outcome [8] | Potency [9] | outcome [10] | outcome [11] | outcome [12] | outcome [13] | Potency [14] | outcome [15] | outcome [16] | outcome [17] | outcome [18]

CC(C)=CCOC(=O)c1ccccc1
inactive: outcome [1] | outcome [2] | outcome [3] | outcome [20] | Potency [4] | outcome [6] | Potency [9] | outcome [11] | outcome [12] | outcome [13] | Potency [14] | outcome [15] | outcome [16] | outcome [17] | outcome [18]
